From the supplement of paper PMC11732987, “Enantioselective OTUD7B fragment discovery through chemoproteomics screening and high-throughput optimisation” (Communications Chemistry, 2025)

Assays:
Test in all cases: log2 ratio of Biotin-Ahx-Ub-VS probe labelling (compound/DMSO); higher = less target engagement, active = hit call of the paper (q ≤ 0.05, log2 ratio ≤ -1)
Conditions in all cases: treatment time: 3 h
[1] = compound: CCC1N(CCc2sccc12)C(=O)CCl
Method in brief: (§1)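 HEK293T lysate (495 µg per sample, in Tris/CHAPS/IGEPAL buffer with protease inhibitors) was exposed in triplicate to compound at 50 or 200 µM, or to DMSO, for 3 h, then to Biotin-Ahx-Ub-VS (0.5 µM final) for 1 h. The labelled DUBs were enriched on NeutrAvidin, digested with LysC and trypsin, and analysed by diaPASEF LC-MS/MS. Average base-two log ratios of compound over DMSO came from median-normalised label-free quantities by unpaired t-test. Only proteins with at least 2 unique peptides were used.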

[2] = compound: CN1c2ccccc2C(CS1(=O)=O)NC(=O)CCl
Method in brief: as §1

[3] = compound: Cl.ClCC(=O)N1CCc2ncncc2C1
Method in brief: as §1

[4] = compound: Cl.Cn1ncc2C(CCCc12)NC(=O)CCl
Method in brief: as §1

[5] = compound: ClCC(=O)NC1CCOc2ccccc12
Method in brief: as §1

[6] = compound: ClCC(=O)NC1CCCc2ccccc12
Method in brief: (§2)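 HEK293T lysate (495 µg per sample, in Tris/CHAPS/IGEPAL buffer with protease inhibitors) was treated in triplicate with compound over a concentration series or DMSO for 3 h, then with Biotin-Ahx-Ub-VS (0.5 µM final) for 1 h. Labelled DUBs were NeutrAvidin-enriched, digested with LysC and trypsin, and run by diaPASEF LC-MS/MS. Spectronaut label-free protein quantities were global-median-normalised. Values are average log2 ratios compound/DMSO from an unpaired t-test, using proteins with ≥2 unique peptides.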

[7] = compound: ClCC(=O)N[C@@H]1CCCc2ccccc12
Method in brief: as §2

[8] = compound: ClCC(=O)N[C@H]1CCCc2ccccc12
Method in brief: as §2

[9] = compound: CCC1N(CCc2cc(OC)c(Cl)cc12)C(=O)CCl
Method in brief: as §1

[10] = compound: CCCC1N(CCc2cc(OC)c(OC)cc12)C(=O)CCl
Method in brief: as §1

Measured: log2 ratio of Biotin-Ahx-Ub-VS probe labelling

PRPF8 (UniProt Q6P2Q9)
inactive: [1]; compound concentration: 50uM -0.0394 | [1]; compound concentration: 200uM -0.112 | [2]; compound concentration: 50uM -0.0921 | [2]; compound concentration: 200uM -0.054 | [3]; compound concentration: 50uM 0.0381 | [3]; compound concentration: 200uM -0.119 | [4]; compound concentration: 50uM 0.0788 | [4]; compound concentration: 200uM 0.0562 | [5]; compound concentration: 50uM 0.0594 | [5]; compound concentration: 200uM -0.157 | [6]; compound concentration: 0.78uM -0.034 | [6]; compound concentration: 1.56uM -0.0309 | [6]; compound concentration: 3.13uM -0.104 | [6]; compound concentration: 6.25uM -0.01 | [6]; compound concentration: 12.5uM -0.0322 | [6]; compound concentration: 25uM -0.101 | [6]; compound concentration: 50uM -0.0882 | [6]; compound concentration: 100uM -0.0511 | [6]; compound concentration: 200uM -0.0422 | [7]; compound concentration: 0.78uM -0.0504 | [7]; compound concentration: 1.56uM -0.022 | [7]; compound concentration: 3.13uM -0.0939 | [7]; compound concentration: 6.25uM -0.0748 | [7]; compound concentration: 12.5uM -0.0604 | [7]; compound concentration: 25uM -0.0428 | [7]; compound concentration: 50uM -0.086 | [7]; compound concentration: 100uM -0.0702 | [7]; compound concentration: 200uM -0.137 | [8]; compound concentration: 0.78uM -0.0339 | [8]; compound concentration: 1.56uM -0.0293 | [8]; compound concentration: 3.13uM -0.049 | [8]; compound concentration: 6.25uM 0.0146 | [8]; compound concentration: 12.5uM -0.0785 | [8]; compound concentration: 25uM -0.109 | [8]; compound concentration: 50uM -0.0661 | [8]; compound concentration: 100uM -0.111 | [8]; compound concentration: 200uM -0.149 | [9]; compound concentration: 50uM 0.0405 | [9]; compound concentration: 200uM 0.131 | [10]; compound concentration: 50uM -0.0761 | [10]; compound concentration: 200uM -0.182

USP22 (UniProt Q9UPT9)
Sequence of UniProt Q9UPT9 (Q9UPT9 whole entry): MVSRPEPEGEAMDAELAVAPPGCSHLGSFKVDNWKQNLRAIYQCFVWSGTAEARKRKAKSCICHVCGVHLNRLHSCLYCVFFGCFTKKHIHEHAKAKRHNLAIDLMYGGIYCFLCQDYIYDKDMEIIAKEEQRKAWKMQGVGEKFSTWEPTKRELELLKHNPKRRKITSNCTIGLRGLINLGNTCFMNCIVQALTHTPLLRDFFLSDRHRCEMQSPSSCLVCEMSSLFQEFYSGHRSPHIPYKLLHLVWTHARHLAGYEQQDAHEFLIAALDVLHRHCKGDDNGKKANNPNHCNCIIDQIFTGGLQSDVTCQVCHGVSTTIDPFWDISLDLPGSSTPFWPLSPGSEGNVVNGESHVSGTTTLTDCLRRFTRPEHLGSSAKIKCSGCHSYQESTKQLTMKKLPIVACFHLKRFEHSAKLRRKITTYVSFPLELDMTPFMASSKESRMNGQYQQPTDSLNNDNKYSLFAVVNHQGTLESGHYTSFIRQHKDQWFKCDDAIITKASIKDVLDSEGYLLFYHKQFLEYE
inactive: [1]; compound concentration: 50uM -0.0676 | [1]; compound concentration: 200uM -0.0769 | [2]; compound concentration: 50uM -0.0879 | [2]; compound concentration: 200uM -0.227 | [3]; compound concentration: 50uM 0.165 | [3]; compound concentration: 200uM -0.284 | [4]; compound concentration: 50uM 0.167 | [4]; compound concentration: 200uM -0.0888 | [5]; compound concentration: 50uM 0.0839 | [5]; compound concentration: 200uM -0.0221 | [6]; compound concentration: 0.78uM -0.256 | [6]; compound concentration: 1.56uM -0.271 | [6]; compound concentration: 3.13uM -0.269 | [6]; compound concentration: 6.25uM -0.318 | [6]; compound concentration: 12.5uM -0.0891 | [6]; compound concentration: 25uM -0.169 | [6]; compound concentration: 50uM -0.192 | [6]; compound concentration: 100uM -0.263 | [6]; compound concentration: 200uM -0.376 | [7]; compound concentration: 0.78uM -0.254 | [7]; compound concentration: 1.56uM -0.18 | [7]; compound concentration: 3.13uM -0.341 | [7]; compound concentration: 6.25uM -0.0166 | [7]; compound concentration: 12.5uM -0.101 | [7]; compound concentration: 25uM -0.166 | [7]; compound concentration: 50uM -0.259 | [7]; compound concentration: 100uM -0.0453 | [7]; compound concentration: 200uM -0.238 | [8]; compound concentration: 0.78uM -0.107 | [8]; compound concentration: 1.56uM -0.258 | [8]; compound concentration: 3.13uM -0.171 | [8]; compound concentration: 6.25uM -0.0996 | [8]; compound concentration: 12.5uM -0.17 | [8]; compound concentration: 25uM -0.0497 | [8]; compound concentration: 50uM -0.0246 | [8]; compound concentration: 100uM -0.0113 | [8]; compound concentration: 200uM -0.194 | [9]; compound concentration: 50uM -0.141 | [9]; compound concentration: 200uM -0.349 | [10]; compound concentration: 50uM -0.229 | [10]; compound concentration: 200uM -0.475

PSMD7 (UniProt P51665)
Sequence of UniProt P51665 (P51665 whole entry): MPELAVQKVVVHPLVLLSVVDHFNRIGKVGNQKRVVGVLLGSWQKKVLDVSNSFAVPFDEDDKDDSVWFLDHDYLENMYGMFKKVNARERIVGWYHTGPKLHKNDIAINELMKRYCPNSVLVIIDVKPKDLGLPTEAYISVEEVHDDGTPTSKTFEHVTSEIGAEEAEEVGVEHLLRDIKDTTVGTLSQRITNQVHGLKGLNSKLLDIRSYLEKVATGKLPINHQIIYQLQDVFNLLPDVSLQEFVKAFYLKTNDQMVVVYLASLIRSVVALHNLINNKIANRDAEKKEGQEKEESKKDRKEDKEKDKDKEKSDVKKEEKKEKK
inactive: [1]; compound concentration: 50uM 0.0196 | [1]; compound concentration: 200uM -0.639 | [2]; compound concentration: 50uM -1.31 | [2]; compound concentration: 200uM 0.533 | [3]; compound concentration: 50uM -3.61 | [3]; compound concentration: 200uM 0.0399 | [4]; compound concentration: 50uM 0.173 | [4]; compound concentration: 200uM 0.483 | [5]; compound concentration: 50uM 1.07 | [5]; compound concentration: 200uM 1 | [6]; compound concentration: 0.78uM -0.113 | [6]; compound concentration: 1.56uM -0.191 | [6]; compound concentration: 3.13uM -0.247 | [6]; compound concentration: 6.25uM -0.311 | [6]; compound concentration: 12.5uM -0.243 | [6]; compound concentration: 25uM -0.439 | [6]; compound concentration: 50uM -0.166 | [6]; compound concentration: 100uM 0.0296 | [6]; compound concentration: 200uM -0.486 | [7]; compound concentration: 0.78uM -0.113 | [7]; compound concentration: 1.56uM 0.319 | [7]; compound concentration: 3.13uM 0.0163 | [7]; compound concentration: 6.25uM -0.0645 | [7]; compound concentration: 12.5uM 0.0151 | [7]; compound concentration: 25uM 0.0566 | [7]; compound concentration: 50uM -0.252 | [7]; compound concentration: 100uM 0.0397 | [7]; compound concentration: 200uM 0.357 | [8]; compound concentration: 0.78uM 0.0931 | [8]; compound concentration: 1.56uM 0.0292 | [8]; compound concentration: 3.13uM 0.0943 | [8]; compound concentration: 6.25uM -0.111 | [8]; compound concentration: 12.5uM -0.00799 | [8]; compound concentration: 25uM -0.0922 | [8]; compound concentration: 50uM 0.0424 | [8]; compound concentration: 100uM -0.132 | [8]; compound concentration: 200uM -0.169 | [9]; compound concentration: 50uM 0.122 | [9]; compound concentration: 200uM 1.79 | [10]; compound concentration: 50uM 0.742 | [10]; compound concentration: 200uM 0.149

UniProt Q70EL2
Sequence of UniProt Q70EL2 (Q70EL2 whole entry): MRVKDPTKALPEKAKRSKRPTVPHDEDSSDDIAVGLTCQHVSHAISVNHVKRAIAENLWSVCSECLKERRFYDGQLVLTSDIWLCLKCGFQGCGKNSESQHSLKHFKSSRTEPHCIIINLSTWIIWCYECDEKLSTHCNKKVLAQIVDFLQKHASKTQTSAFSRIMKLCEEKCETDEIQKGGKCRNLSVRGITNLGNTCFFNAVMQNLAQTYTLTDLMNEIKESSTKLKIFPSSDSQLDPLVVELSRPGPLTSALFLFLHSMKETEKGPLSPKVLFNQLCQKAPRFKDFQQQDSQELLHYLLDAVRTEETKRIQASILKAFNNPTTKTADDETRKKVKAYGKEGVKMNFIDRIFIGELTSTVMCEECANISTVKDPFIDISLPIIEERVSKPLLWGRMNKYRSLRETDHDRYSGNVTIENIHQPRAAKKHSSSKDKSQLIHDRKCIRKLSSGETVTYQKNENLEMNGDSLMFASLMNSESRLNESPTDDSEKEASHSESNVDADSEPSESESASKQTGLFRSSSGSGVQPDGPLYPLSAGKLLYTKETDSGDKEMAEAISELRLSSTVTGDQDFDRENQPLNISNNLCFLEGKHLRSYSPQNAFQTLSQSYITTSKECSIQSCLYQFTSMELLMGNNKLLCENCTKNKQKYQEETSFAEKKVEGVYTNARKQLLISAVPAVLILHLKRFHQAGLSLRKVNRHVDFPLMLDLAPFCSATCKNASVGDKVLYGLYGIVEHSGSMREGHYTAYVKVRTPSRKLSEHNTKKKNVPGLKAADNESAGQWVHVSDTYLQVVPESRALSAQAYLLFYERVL
inactive: [1]; compound concentration: 50uM -0.13 | [1]; compound concentration: 200uM -0.934 | [2]; compound concentration: 50uM -0.103 | [2]; compound concentration: 200uM -0.476 | [3]; compound concentration: 50uM 0.274 | [3]; compound concentration: 200uM -0.808 | [4]; compound concentration: 50uM 0.181 | [4]; compound concentration: 200uM -0.179 | [5]; compound concentration: 50uM 0.189 | [5]; compound concentration: 200uM -0.754 | [9]; compound concentration: 50uM -0.48 | [9]; compound concentration: 200uM -0.823 | [10]; compound concentration: 50uM -0.354 | [10]; compound concentration: 200uM -0.47

USP9X (UniProt Q93008)
Sequence of UniProt Q93008 (Q93008 whole entry): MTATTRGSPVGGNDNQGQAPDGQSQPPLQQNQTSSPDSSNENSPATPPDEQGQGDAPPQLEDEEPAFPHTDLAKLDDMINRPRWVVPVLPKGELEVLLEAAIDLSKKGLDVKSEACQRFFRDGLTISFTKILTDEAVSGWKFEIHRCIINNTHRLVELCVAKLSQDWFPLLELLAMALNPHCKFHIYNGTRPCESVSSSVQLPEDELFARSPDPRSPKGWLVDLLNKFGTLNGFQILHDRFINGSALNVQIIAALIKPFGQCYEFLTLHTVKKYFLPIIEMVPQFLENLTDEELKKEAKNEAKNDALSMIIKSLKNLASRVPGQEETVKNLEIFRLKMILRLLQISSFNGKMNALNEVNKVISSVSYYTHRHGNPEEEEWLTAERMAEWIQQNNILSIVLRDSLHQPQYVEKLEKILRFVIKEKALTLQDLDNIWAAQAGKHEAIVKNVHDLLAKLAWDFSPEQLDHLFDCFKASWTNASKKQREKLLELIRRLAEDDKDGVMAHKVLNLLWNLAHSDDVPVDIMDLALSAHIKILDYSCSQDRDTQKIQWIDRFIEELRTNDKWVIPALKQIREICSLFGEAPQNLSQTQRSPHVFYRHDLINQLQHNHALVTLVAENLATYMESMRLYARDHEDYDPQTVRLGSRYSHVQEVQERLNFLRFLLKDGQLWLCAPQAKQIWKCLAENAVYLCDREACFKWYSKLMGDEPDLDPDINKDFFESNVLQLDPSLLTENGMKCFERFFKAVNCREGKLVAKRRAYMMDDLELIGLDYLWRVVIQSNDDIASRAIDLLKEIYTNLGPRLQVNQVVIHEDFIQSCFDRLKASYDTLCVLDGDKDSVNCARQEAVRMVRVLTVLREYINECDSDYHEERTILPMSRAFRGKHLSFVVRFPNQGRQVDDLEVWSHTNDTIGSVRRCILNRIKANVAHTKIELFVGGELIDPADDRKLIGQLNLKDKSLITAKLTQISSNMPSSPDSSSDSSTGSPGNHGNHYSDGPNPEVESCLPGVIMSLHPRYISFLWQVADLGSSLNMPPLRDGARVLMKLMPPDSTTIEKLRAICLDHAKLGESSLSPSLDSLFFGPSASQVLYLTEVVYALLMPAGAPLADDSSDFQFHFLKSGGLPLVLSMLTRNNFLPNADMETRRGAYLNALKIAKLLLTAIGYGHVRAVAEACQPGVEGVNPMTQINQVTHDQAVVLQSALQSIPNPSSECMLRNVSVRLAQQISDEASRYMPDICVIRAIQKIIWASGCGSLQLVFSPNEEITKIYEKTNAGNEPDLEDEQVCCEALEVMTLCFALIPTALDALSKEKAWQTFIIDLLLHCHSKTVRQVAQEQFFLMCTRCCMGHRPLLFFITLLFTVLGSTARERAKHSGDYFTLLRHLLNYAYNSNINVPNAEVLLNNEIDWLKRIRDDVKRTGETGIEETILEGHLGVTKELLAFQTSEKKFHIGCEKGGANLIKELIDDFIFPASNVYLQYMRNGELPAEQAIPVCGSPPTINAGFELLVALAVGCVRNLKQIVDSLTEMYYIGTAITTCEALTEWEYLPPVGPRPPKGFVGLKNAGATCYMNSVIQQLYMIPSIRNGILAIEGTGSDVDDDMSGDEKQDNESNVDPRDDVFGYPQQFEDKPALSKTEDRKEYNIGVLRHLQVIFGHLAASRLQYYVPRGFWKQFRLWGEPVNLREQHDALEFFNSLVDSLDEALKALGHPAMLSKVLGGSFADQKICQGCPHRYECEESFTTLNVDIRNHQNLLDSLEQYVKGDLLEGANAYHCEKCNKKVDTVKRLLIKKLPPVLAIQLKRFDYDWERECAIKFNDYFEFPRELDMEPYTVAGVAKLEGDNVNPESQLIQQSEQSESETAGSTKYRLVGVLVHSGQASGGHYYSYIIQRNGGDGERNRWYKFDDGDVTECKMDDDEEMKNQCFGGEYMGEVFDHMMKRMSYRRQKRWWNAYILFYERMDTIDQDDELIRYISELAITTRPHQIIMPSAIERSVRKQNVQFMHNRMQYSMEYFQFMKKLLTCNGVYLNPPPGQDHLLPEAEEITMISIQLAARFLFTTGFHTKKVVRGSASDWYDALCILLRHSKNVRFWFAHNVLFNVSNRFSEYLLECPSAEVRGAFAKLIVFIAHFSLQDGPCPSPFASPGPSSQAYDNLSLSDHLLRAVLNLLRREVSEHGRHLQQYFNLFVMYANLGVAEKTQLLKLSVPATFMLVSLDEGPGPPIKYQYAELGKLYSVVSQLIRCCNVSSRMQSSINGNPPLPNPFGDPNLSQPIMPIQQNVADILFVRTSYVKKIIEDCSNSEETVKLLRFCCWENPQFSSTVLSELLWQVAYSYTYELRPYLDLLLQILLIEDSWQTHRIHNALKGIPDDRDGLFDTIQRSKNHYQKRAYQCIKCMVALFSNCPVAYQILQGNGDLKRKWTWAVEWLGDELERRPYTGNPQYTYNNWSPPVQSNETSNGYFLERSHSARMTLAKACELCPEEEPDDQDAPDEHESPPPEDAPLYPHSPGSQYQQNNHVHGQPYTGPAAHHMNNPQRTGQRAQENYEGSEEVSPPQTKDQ
inactive: [1]; compound concentration: 50uM -0.0428 | [1]; compound concentration: 200uM -0.401 | [2]; compound concentration: 50uM -0.081 | [2]; compound concentration: 200uM -0.107 | [3]; compound concentration: 50uM -0.026 | [3]; compound concentration: 200uM -0.376 | [4]; compound concentration: 50uM 0.251 | [4]; compound concentration: 200uM 0.139 | [5]; compound concentration: 50uM 0.133 | [5]; compound concentration: 200uM -0.133 | [6]; compound concentration: 0.78uM -0.00765 | [6]; compound concentration: 1.56uM 0.093 | [6]; compound concentration: 3.13uM -0.0291 | [6]; compound concentration: 6.25uM 0.0092 | [6]; compound concentration: 12.5uM -0.0222 | [6]; compound concentration: 25uM -0.0898 | [6]; compound concentration: 50uM -0.0629 | [6]; compound concentration: 100uM -0.0253 | [6]; compound concentration: 200uM -0.0679 | [7]; compound concentration: 0.78uM -0.0702 | [7]; compound concentration: 1.56uM 0.0356 | [7]; compound concentration: 3.13uM 0.00372 | [7]; compound concentration: 6.25uM -0.00489 | [7]; compound concentration: 12.5uM -0.0481 | [7]; compound concentration: 25uM -0.0408 | [7]; compound concentration: 50uM -0.128 | [7]; compound concentration: 100uM -0.121 | [7]; compound concentration: 200uM -0.242 | [8]; compound concentration: 0.78uM -0.0701 | [8]; compound concentration: 1.56uM 0.0195 | [8]; compound concentration: 3.13uM 0.0203 | [8]; compound concentration: 6.25uM 0.0759 | [8]; compound concentration: 12.5uM -0.0293 | [8]; compound concentration: 25uM -0.0731 | [8]; compound concentration: 50uM -0.0138 | [8]; compound concentration: 100uM -0.119 | [8]; compound concentration: 200uM -0.256 | [9]; compound concentration: 50uM -0.0734 | [9]; compound concentration: 200uM -0.969 | [10]; compound concentration: 50uM -0.249 | [10]; compound concentration: 200uM -0.82
